# FMDV inh = High Throughput Screening for Foot and Mouth Disease Virus Antivirals. FMDV antiviral cell-based qHTS. Potency, µM (highest dose often 57.9 µM), hits mostly inhibitors. hit rate 1.2% among 410,000. AID 1159524, 2015; calls by dose curve; tested in HEK293T cells; note: read-out not given here; nearly all actives have a fitted effect of over 45% in size
# HCV inh = qHTS Assay for Inhibitors of Hepatitis C Virus (HCV) | Huh7.5.1 HCVcc-Cre infection, luciferase reporter, 44 h | hit rate 3.4% among 340,000 | Potency, µM (top dose mostly 41.8 µM), usual class: inhibitors
#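 1,000 cells/well; 4 h culture; + compound; + HCVcc-Cre (~0.5 moi); 44 h; luciferase substrate, RT 15 min; read 15 sec.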
# HCMV inh = qHTS Assay for inhibitors of the human cytomegalovirus (HCMV). HFF cells, HCMV-luciferase reporter, 72 h; hits give low values. activity change, negative = inhibition, % at 57.5 µM. hit rate 4.5% among 410,000; in the data active = activity change below about -60%; inconclusive = no clear call, values can overlap the other calls; inactive = above about -39%
#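 Two compound doses tested in HFFs infected with HCMV-luciferase, MOI 1 PFU/cell, 72 h at 37C. Lysate luminescence read with OneGlo; data normalized against buffer-only and 10uM Salinomycin inhibitor controls.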
# Giardia FBPA inh = qHTS Assay for Inhibitors of Fructose-1,6-bisphosphate Aldolase from Giardia Lamblia. Potency, µM (series often up to 59.6 µM), usual class: inhibitors. AID 2451, 2010. hit rate 0.71% among 290,000. purified Giardia FBPA. A8B2U2; note: nearly all actives have a fitted effect of over 55% in size
# Target sequence (A8B2U2 whole entry, looked up): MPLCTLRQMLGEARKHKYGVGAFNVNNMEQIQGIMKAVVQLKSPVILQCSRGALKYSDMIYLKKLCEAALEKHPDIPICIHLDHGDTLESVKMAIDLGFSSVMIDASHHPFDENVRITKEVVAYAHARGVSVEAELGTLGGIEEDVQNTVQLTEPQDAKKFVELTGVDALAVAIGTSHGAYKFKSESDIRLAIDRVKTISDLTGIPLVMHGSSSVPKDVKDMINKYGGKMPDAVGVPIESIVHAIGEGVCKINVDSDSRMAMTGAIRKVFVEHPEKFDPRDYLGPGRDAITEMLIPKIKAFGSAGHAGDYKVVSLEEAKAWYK
#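 Giardia FBPA (40 nM reagent) was preincubated 10 min at RT with compound (up to 57.5 uM final), then substrate plus GAPDH/TPI/NAD/arsenate coupling system with diaphorase/resazurin was added; resorufin fluorescence (525/598 nm) was read after 20 min.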
# VACV mCherry inh = qHTS for Stage-Specific Inhibitors of Vaccinia Orthopoxvirus: mCherry Reporter Primary qHTS; Vaccinia virus mCherry reporter infection, fluorescence; Potency, µM (top dose mostly 36.5 µM), most hits filed as inhibitors; hit rate 0.63% among 310,000; AID 720579, 2013; calls by dose curve; tested in A549 cells; note: nearly all actives have a fitted effect of over 35% in size
# Vaccinia Venus = qHTS for Stage-Specific Inhibitors of Vaccinia Orthopoxvirus: Venus Reporter Primary qHTS; Vaccinia virus Venus reporter expression, fluorescence; Potency, µM (doses to about 36.5 µM), usual class: inhibitors; hit rate 0.46% among 330,000; AID 720580, 2013; calls by dose curve; tested in A549 cells; note: nearly all actives have a fitted effect of over 30% in size
# Hits are given with their value; n = inactive; u = inconclusive; x = not tested or not shown; ! = repeats disagree; [ ] = remark or other dose. This is a sample that favours compounds with a hit; in the whole collection about 7.5% have one here. Unless noted, calls come from the whole dose curve; as a rule, active = well fitted curve in the direction sought with a large enough effect; inconclusive = small, poorly fitted or top-dose-only effect, or another doubt; inactive = no such curve, though single readings can be large; an effect the other way counts as inactive or inconclusive.
SMILES,FMDV inh,HCV inh,HCMV inh,Giardia FBPA inh,VACV mCherry inh,Vaccinia Venus
CC(C)(C)c1ccccc1NC(=S)NCc1ccccc1,n,n,-71.7,u,n,n
COc1ccc(-c2cc(C(F)(F)F)nc(-n3nc(C(F)(F)F)cc3C)n2)cc1,u,x,n,x,n,n
CC1CCc2nc(NC(=O)C3COc4ccccc4O3)sc2C1 (centres undefined),16µM,u,-76,n,n,n
Cc1ccc(CCNC(=O)c2ccc(CSc3nc4ccncc4n3Cc3ccc(F)cc3)cc2)cc1,u,x,-70,x,n,n
CCn1c(C)c(C(C)=O)c(N2CCN(c3ccc(F)cc3)CC2)nc1=S,n,n,n,n,u,n
CC(=O)Oc1cc2c(C(=O)NCc3ccncc3)c(C)oc2c2ccccc12,n,11µM,n,u,u,n
Cc1cc(C)nc(Sc2ccc([N+](=O)[O-])cc2[N+](=O)[O-])n1,7.1µM,n,u,n,n,n
Cc1ccc(SCC(=O)NC(=O)c2ccccc2Br)c(C)c1,n,n,n,x,n,n
Cc1ccc(/C=N/Nc2ccc3ccccc3n2)o1,n,n,-79,n,u,u
CCN1CCN(C(=O)c2cnn3c(C(F)F)cc(-c4ccc(C)cc4)nc23)CC1,n,n,n,n,x,x
Cc1ccc(S(=O)(=O)Nc2ccc3c(c2)nc(CCN2CCCC2)n3C)cc1,n,n,u,n,x,x
CC1(C(=O)NS(=O)(=O)C2CC2)CCN(C(=O)CSc2ccccc2)C1 (centres undefined),n,x,n,x,n,n
O=C(NCc1cccs1)c1ccc(Cn2c(SCc3ccc(F)cc3)nc3cccnc32)cc1,n,x,-63,x,n,n
O=[N+]([O-])c1ccccc1-c1cc(-c2ccccc2)cc(-c2ccccc2)[n+]1Cc1ccccc1Cl,u,3.5µM,-97,x,n,u
CCc1ccc(S(=O)(=O)Nc2cccc(-c3ccc(N4CCCCC4)nn3)c2)s1,n,x,n,x,n,n
CCCCn1c(SCC(=O)c2ccccc2)nc2ccsc2c1=O,n,u,u,n,n,n
CCc1cccc(C)c1NC(=O)CSc1nnc(CC)n2c1cc1occc12,22.4µM,x,-69.1,x,n,n
CSc1ccc(/C=C/c2cc(=O)c3ccccc3[nH]2)cc1,n,u,n,n,n,n
O=[N+]([O-])c1ccc(C(O)CN2CCN(Cc3ccccc3)CC2)cc1 (centres undefined),n,n,n,n,u,n
COc1ccc(NC(=O)O/N=C2/CCCc3ccc(OC)cc32)cc1,n,2.8µM,-73,n,x,x
CCOC(=O)c1c(CSc2ccccc2)n(C)c2cc(Br)c(O)c(CN(C)C)c12,n,u,n,n,n,n
CC(c1ccccc1)N1CCn2c(nc3cc(NC(=O)c4cccs4)ccc32)C1 (centres undefined),x,10µM,-73,n,n,n
COCC(C)n1c(C)cc(C(=O)COC(=O)c2cccn2C)c1C (centres undefined),u,u,-76,x,x,x
COc1ccc2nc(SCC(=O)N3CCCCC3)c(C#N)cc2c1,n,n,n,n,n,n
CCCCN1C[C@H](CSC)[C@@H](CC(=O)Nc2ccc(Br)cc2)C1=O,n,x,n,x,n,n
SMILES,FMDV inh,HCV inh,HCMV inh,Giardia FBPA inh,VACV mCherry inh,Vaccinia Venus
Nc1c(C(=O)Nc2ccccc2)c2nc3ccccc3nc2n1CCCN1CCOCC1,u,22µM,n,n,n[7.34 µM],n[7.34 µM]
COc1cc(/C=C/C(=O)N2CCC=CC2=O)cc(OC)c1OC,u,31.6µM,-97.0,n,n,u
COc1cc(/C=C2/CCCC(C(=O)C(F)(F)F)=C2O)ccc1O,n,n,n,n,n,n
COc1ccc2nc(N3CCCCC3)c(C#N)cc2c1,n,n,n,17.8µM,n,n
CCN1C/C(=C/c2cccc([N+](=O)[O-])c2)C(=O)/C(=C/c2cccc([N+](=O)[O-])c2)C1,3.5µM,u,-103,n,n,n
CCC(C)NC(=O)c1ccccc1NC(=O)C1COc2ccccc2O1 (centres undefined),u,22µM,u,n,x,x
Cc1ccccc1Cc1c(C)nc2c(C(=O)N3CCN(Cc4ccc5c(c4)OCO5)CC3)cnn2c1C,u,14.1µM,u,x,x,x
O=[N+]([O-])c1ccc(-[n+]2c(-c3ccccc3)cc(-c3ccccc3)cc2-c2ccccc2)cc1,n,n,u,n,x,x
CC(=O)c1nccs1,n,n,x,x,n,n
Cc1sc2nc(SCCN(C)C)n(-c3ccccc3)c(=O)c2c1-c1ccc(F)cc1,n,7.08µM,u,n,n,n
Cc1ncc2c(c1CNC(=O)c1cncs1)CCN(C(=O)c1csc(-c3cccs3)n1)C2,n,x,x,x,n,n
CCOCCCNC(=O)c1cnc2sc(N3CCCCCC3)nn2c1=O,n,x,n,x,n,n
Cc1cc(C)c2nc(NCc3ccccc3O)sc2c1,n,u,-65,n,x,x
CC(=O)Nc1ccc2nc(SCCOc3ccccc3)sc2c1,n,x,-78,x,n,n
O=c1[nH]c2ccccc2c2ccccc12,n,14.1µM,n,n,n,n
CCOC(=O)c1c(CSc2ccc(C)cc2)n(C)c2cc(Br)c(O)c(CN(C)C)c12,u,u,-63,n,x,x
Cc1ccc(-n2ncc(C(=O)Nc3cc(Cl)ccc3C)c2C2CCNCC2)cc1C,n,n,-91,n,x,x
CCCC(C)C(=O)Nc1ccc(Cl)cc1Cl (centres undefined),n,n,-77.8,n,x,n
COc1cc(/C=C2/CCC/C(=C\c3cc(O)c(OC)c(Cl)c3)C2=O)cc(Cl)c1O,u,11µM,-100,n,x,x
O=C(CSc1nc(=O)n(CCCN2CCOCC2)c2c1CCC2)Nc1ccccc1F,n,n,n,x,n,n
CSc1ccc(S(=O)(=O)N2c3ccccc3CC2C)cc1 (centres undefined),n,n,u,n,x,x

# Bioassay records: PubChem BioAssay, National Center for Advancing Translational Sciences (NCATS)
